# In PubChem BioAssay AID504853 (Southern Research Specialized Biocontainment Screening …, 2011):
# Potency and affinity values are given separately. Active and inactive are the calls of the source. A call without a number means that no potency is given here. No rule for the calls is given here.
# Experiment: HepG2 cell cytotoxicity, dose response, cytotoxicity control, set 3 (AID 504853)
# Conditions: series mostly up to 50 µM
row,Structure (SMILES),outcome
1,COc1ccc(NC(=O)CSc2nc3ccccc3c(=O)[nH]2)cc1,inactive
2,CCSc1nc(C)c(C)c(=O)[nH]1,inactive
3,CC(Sc1nc2ccccc2c(=O)[nH]1)C(=O)NC1CCCCC1 (stereo unspecified),inactive
4,Cc1cc(=O)[nH]c(SCC(=O)NC2CCCCC2)n1,inactive
5,CCC(Sc1nc2ccccc2c(=O)[nH]1)C(=O)Nc1cccc(OC)c1 (stereo unspecified),inactive
6,Cn1c(SCC(=O)NC2CCCCC2)nc2ccccc2c1=O,inactive
7,CC1CCN(C(=O)C2CCN(c3nnc(-n4cccc4)s3)CC2)CC1,inactive
8,CN(C)C(=O)CSc1nc2ccccc2c(=O)[nH]1,inactive
9,CC[N+](C)(CC)CCCCOc1ccc2c(c1)C(=O)c1cc(OCCCC[N+](C)(CC)CC)ccc1-2,inactive
10,O=C(CSc1nc2ccccc2c(=O)[nH]1)NCc1ccc(Cl)cc1,inactive
11,COC(=O)c1ccc(CNc2c(N3CCCC3)c(=O)c2=O)cc1,inactive
12,Cc1nc(SCC(N)=O)[nH]c(=O)c1C,inactive
13,CCOC1OC(=O)C(Cl)=C1Nc1ccccc1C (stereo unspecified),inactive
14,NC(=O)CSc1nc2ccccc2c(=O)[nH]1,inactive
15,O=C(CSc1nc2ccccc2c(=O)[nH]1)NC1CCCCC1,inactive
16,COc1cccc(NC(=O)CSc2nc3ccccc3c(=O)[nH]2)c1,inactive
17,Cc1[nH]c(=S)[nH]c(=O)c1C,inactive
18,Nc1cc(=O)[nH]c(SCC(=O)NC2CCCCC2)n1,inactive
19,CC(C)CCNC(=O)CSc1nc2ccccc2c(=O)[nH]1,inactive
20,Cc1cc(=O)[nH]c(=S)[nH]1,inactive
21,CNC(=O)CSc1nc2ccccc2c(=O)[nH]1,inactive
22,O=C(CSc1nc2ccccc2c(=O)[nH]1)NC1CCCC1,inactive
23,O=C(CSc1ncccn1)NC1CCCCC1,inactive
24,COc1cccc(NC(=O)CSc2nc3c(c(=O)[nH]2)CCC3)c1,inactive
25,CC(C)CCNC(=O)CSc1nc2c(c(=O)[nH]1)CCC2,inactive
26,CC1CCN(C(=O)CSc2nc3ccccc3c(=O)[nH]2)CC1,inactive
